# In PubChem BioAssay (Tox21):
# Records with an inconclusive call do not appear. Unmarked numbers belong to inactive results. Calls of active or inactive are those of the source. The call rests on the fitted dose curve; in most records, active means well fitted activation curve with a large enough effect in the repeat runs; inconclusive means weak or mixed curves; inactive means no such curve, though single readings can be large or run the other way.
# Target: Nuclear receptor subfamily 1 group I member 2 (Homo sapiens) (UniProt O75469)
# Experiment: CYP3A4 induction through human pregnane X receptor (PXR) by small molecules, qHTS assay (AID 1346984); further: nearly all actives have a fitted effect of over 40% in size
# Conditions: DPX-2 HepG2 PXR, CYP3A4-luciferin luminescence, 24 h; series mostly up to 46.1 µM; activation: at the top concentration
# Source text: National Center for Advancing Translational Sciences [NCATS]
# NIH Chemical Genomics Center [NCGC]
# U.S. Environmental Protection Agency [EPA]
# National Institutes of Environmental Health Sciences [NIEHS]
# National Toxicology Program [NTP]
# The Pregnane X receptor (PXR), a ligand activated nuclear receptor plays a critical role in the regulation of genes involved in drug metabolism and transporters. Activation of PXR is responsible for unwanted adverse drug reactions. PXR binds xenobiotics and when compounds interact with PXR enhances the expression of CYP3A genes. Identifying the compounds with the potential for PXR activation and CYP3A4 induction can be of importance in improving the efficacy of drugs with less toxicity and avoiding drug-drug interactions.
# DPX-2 (Puracyp, Inc.) cell lines, used for screening against human PXR activation has HepG2 cells co-transfected with a PXR response element and a luciferase construct containing CYP3A4 promoter. Increase in luciferase activity can be used to identify the compounds that cause the induction of CYP3A4.
# DPX-2 cells were dispensed at 2,000 cells per well in 5uL of assay medium into white, solid-bottom 1536-well plates using a Multidrop Combi dispenser (Thermo Scientific). The assay plates were incubated at 37C for 5hr before transferring 23nL of test compounds dissolved in DMSO and positive control via Pintool station (Wako). The assay plates were incubated at 37C for 24hr. After 24hr compound treatment, 1uL of 3uM (final concentration) P450 substrate (P450-Glo CYP3A4 screening system with Luciferin-IPA, Promega) was added by a Flying Reagent Dispenser (FRD, Aurora Discovery). The assay plates were incubated for 3hr at 37C. Then 5ul One-Glo assay reagent (Promega) was added to each plate by an FRD and following 30 min incubation at room temperature, luciferase activity was quantified on a ViewLux plate reader (Perkin Elmer).
# On the % scale 0 is the no-effect control and ±100 the full control effect; potency means the concentration at half of the fitted maximal effect.
Compound,activation,Potency
Cc1cc(-n2nc3ccc(Cl)cc3n2)c(O)c(C(C)(C)C)c1,-4.96%,
CC(C(=O)O)c1ccc2c(c1)[nH]c1ccc(Cl)cc12 (stereo not given),-9.73%,
Cc1ccc(C(C)C)cc2c(C)ccc1-2,26.1%,
Cc1cc(C(C#N)c2ccc(Cl)cc2)c(Cl)cc1NC(=O)c1cc(I)cc(I)c1O (stereo not given),3.22%,
O=c1[nH]c(=O)n([C@H]2C[C@H](O)[C@@H](CO)O2)cc1F,-0.239%,
CCc1cccc(CC)c1NC(=O)CN(CC(=O)O)CC(=O)O,-0.696% [at 20.6 µM],
CC(CCc1ccccc1)NCC(O)c1ccc(O)c(C(N)=O)c1 (stereo not given),-18.9%,
C[C@@H](O)[C@H](N)C(=O)O,10.5%,
Cc1nc(-c2ccc(Cl)cc2)oc1COC(C)(C)C(=O)O,-1.51%,
CCCCN(CCCC)CC(O)c1cc(Cl)cc2c1-c1ccc(Cl)cc1/C2=C/c1ccc(Cl)cc1 (stereo not given),,10 µM (active)
COc1ccc2cc1Oc1ccc(cc1)C[C@H]1c3c(cc4c(c3Oc3cc5c(cc3OC)CCN(C)[C@@H]5C2)OCO4)CCN1C,,10 µM (active)
Cc1cccc(C(=O)O)c1O,-2.46%,
C#C[C@]1(OC(C)=O)CC[C@H]2[C@@H]3CCC4=C[C@@H](OC(C)=O)CC[C@@H]4[C@H]3CC[C@@]21C,-15.8%,
Cc1cc(C(C)(C)C)cc(C)c1CC1=NCCN1,26.1% [at 20.6 µM],
COc1c(C)c2c(c(O)c1C/C=C(\C)CCC(=O)OCCN1CCOCC1)C(=O)OC2,22.2%,
CCCCCCCCCCCCCCCC[N+](C)(C)CC,-12.5%,
CCCCC(CC)CN1CN(CC(CC)CCCC)CC(C)(N)C1 (stereo not given),-7.81% [at 20.6 µM],
CCc1oc2ccccc2c1C(=O)c1cc(I)c(O)c(I)c1,,25.1 µM (active)
CCCCCCCCCCCCCC[N+](C)(C)C,-7.24%,
O[C@@H]([C@H](O)[C@H](O)CBr)[C@H](O)CBr,-6.79%,

Compound,activation,Potency
CN1CCCCC1CCN1c2ccccc2Sc2ccc(S(C)=O)cc21 (stereo not given),-10.3%,
CCCCCCCC/C=C\CCCCCCCCN,-8.06%,
Cc1c(C)c2c(c(C)c1OC(=O)c1cccnc1)CC[C@@](C)(CCC[C@H](C)CCC[C@H](C)CCCC(C)C)O2,21.9%,
CCC(CC)(CC(=O)Nc1cccc(/C=C/c2nc(C3CCC3)cs2)c1)C(=O)O,-7.33%,
CN(C)c1ccc(C(=C2C=CC(=[N+](C)C)C=C2)c2ccc(N(C)C)cc2)cc1,-34.2%,
COC(=O)C1=C(C)NC(C)=C(C(=O)OCCN2CCN(C(c3ccccc3)c3ccccc3)CC2)C1c1cccc([N+](=O)[O-])c1 (stereo not given),-26.3%,
CCCCCCCCCCCCOCCOCCOCCOCCOCCOCCOCCOCCOCCO,-19%,
COC1=C(OC)C(=O)C(CCCCCCCCCCO)=C(C)C1=O,37.8%,
CN(C)C(=O)COC(=O)Cc1ccc(OC(=O)c2ccc(N=C(N)N)cc2)cc1,-2.35%,
CC[N+](CC)(CC)CCOc1ccc(/C=C/c2ccccc2)cc1,-5.12%,
CCCCCCCCCCCCCC[N+](C)(C)Cc1ccccc1,-1.32%,
O=C(O)c1cc(=O)c2ccccc2o1,3.7%,
CCCCCCCCCCC[C@@H](C[C@@H]1OC(=O)[C@H]1CCCCCC)OC(=O)[C@H](CC(C)C)NC=O,-9.24%,
CCOc1ccc2ccccc2c1C(=O)N[C@@H]1C(=O)N2[C@@H]1SC(C)(C)[C@@H]2C(=O)O,-7.89% [at 20.6 µM],
O=C(O)c1cc(-c2ccc(F)cc2F)ccc1O,5.35% [at 20.6 µM],
Nc1ccc(C(=O)O)c(O)c1,-5.03%,
C#C[C@]1(O)CC[C@H]2[C@@H]3[C@H](C)CC4=C(CCC(=O)C4)[C@H]3CC[C@@]21C,-7.37%,
CCCCC/C=C\C/C=C\CCCCCCCC(=O)O,-4.08%,
Cc1c(F)c(N2CCNC(C)C2)cc2c1c(=O)c(C(=O)O)cn2C1CC1 (stereo not given),-0.0569%,
CC(C)Cn1cnc2c(N)nc3ccccc3c21,2.01%,
